Experimental findings from PubChem BioAssay (NCI) are described below.

Among the test systems are NCI-H23 lung; NCI-H226 lung; HOP-62 NSCLC; NCI-H460 lung; HOP-92 NSCLC; NCI-H522 lung; A549/ATCC NSCLC; 786-0 renal; COLO 205 colon.
Common to all, as to experiment: NCI-60 one-dose screen, 48 h (100 = growth as untreated, 0 = no growth, -100 = all killed)
What all share (conditions): 10 µM

About 83,000 compounds went through this panel and 20% of them were active in at least one assay; those are over-represented in the sample as a whole.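 Results are percent growth after 48 hours of single-concentration exposure. 100 means growth as in untreated cells, lower positive values show inhibition; negative values down to -100 show cell death.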 A number with no mark means an inactive call. Calls of active or inactive are those of the source. The calls were made as follows: active = growth percent below 10; inactive = the rest.

For the molecule `COc1ccc(-c2nnc(SCC(=O)Nc3ccc(C(=O)/C=C/c4ccccc4)cc3)n2-c2ccccc2)cc1OC`, the growth in the test on NCI-H23 lung was 80.8%; with NCI-H226 lung it was 50.4%; in the test on HOP-62 NSCLC, 102%; in the test with NCI-H460 lung, 37.1%; with HOP-92 NSCLC, 78.4%; in the test on NCI-H522 lung, 53.8%. For the same molecule, the growth in the test on A549/ATCC NSCLC is 51.9%; in the test with 786-0 renal, 67.1%; in the test on COLO 205 colon, 56.1%.

Consider `CC(C)(C)c1nn(-c2ccccc2)c2c1CC1(CN2Cc2ccc(Cl)cc2)C(=O)c2ccccc2C1=O`, for which the growth was 80.8% with NCI-H23 lung; 81.9% in the test with NCI-H226 lung; 102% in the test with HOP-62 NSCLC; 90.7% in the test on NCI-H460 lung; 54.8% with HOP-92 NSCLC; 80.3% in the test with NCI-H522 lung. The growth is 70.7% in the test on A549/ATCC NSCLC, 86.7% in the test with 786-0 renal and 117% with COLO 205 colon.

On to `CCOC(=O)C1=CSC2=NC3=C(CCC/C3=C\c3cc(OC)c(OC)c(OC)c3)C(c3cc(OC)c(OC)c(OC)c3)N12` (stereo not given), for which the growth in the test with NCI-H23 lung is 52.3%; in the test with NCI-H226 lung, 67.5%; with HOP-62 NSCLC, 74.5%; in the test on NCI-H460 lung, 23.3%; in the test with HOP-92 NSCLC, 84.8%; in the test on NCI-H522 lung, 95.4%. Moreover, the figures for the growth in the test on A549/ATCC NSCLC, in the test with 786-0 renal and with COLO 205 colon were 65.1%, 91.3% and 52.7%, respectively.

`CCn1cc(C(=O)O)c(=O)c2cc(F)c(N3CCNCC3)cc21`: the growth is 108% with NCI-H23 lung; 92.3% in the test on NCI-H226 lung; 108% in the test on HOP-62 NSCLC; 104% with NCI-H460 lung; 115% in the test with HOP-92 NSCLC; 104% with NCI-H522 lung. Further, the growth with A549/ATCC NSCLC is 103%; in the test on 786-0 renal it was 108%; in the test on COLO 205 colon, 102%.

In the case of `C=CCn1c(SCC(=O)Nc2ccc(C(=O)/C=C/c3cc(OC)c(OC)c(OC)c3)cc2)nnc1-c1cc(-c2ccc(Cl)cc2)nc2ccccc12`, the growth in the test on NCI-H23 lung is 88.7%; in the test on NCI-H226 lung, 89.1%; in the test on HOP-62 NSCLC, 97.5%; with NCI-H460 lung, 93.1%; in the test with HOP-92 NSCLC it was 83%; with NCI-H522 lung, 83.1%. Moreover, the growth with A549/ATCC NSCLC was 96.7%; in the test with 786-0 renal, 74.2%; in the test on COLO 205 colon, 115%.

Consider `CNC(=O)c1cc(Oc2ccc3c(c2)sc2nc(-c4ccc(N)cc4)cn23)ccn1`, for which the growth with NCI-H23 lung was 35%; in the test with NCI-H226 lung, 61.8%; in the test on HOP-62 NSCLC, 46.8%; with NCI-H460 lung it was 10.1%; in the test on HOP-92 NSCLC, 58.4%; with NCI-H522 lung it was -22.6% (active). Besides, the growth with A549/ATCC NSCLC is 24.5%; in the test with 786-0 renal it was 19.4%; in the test on COLO 205 colon it was -11.1% (active).

Consider `CC(=O)OC1CC2C(C)(C)CCC[C@]2(C)C2=C1C(O)=C(C(C)C)C(=O)C2=O` (stereo not given in full), for which the growth in the test with NCI-H23 lung was 9.91% (active); with NCI-H226 lung it was -71.1% (active); in the test on HOP-62 NSCLC, -40.3% (active); in the test on NCI-H460 lung it was -39.8% (active); in the test with HOP-92 NSCLC, -79.2% (active); in the test with NCI-H522 lung, 58.6%. In addition, the growth was 6.64% (active) in the test with A549/ATCC NSCLC, -3.43% (active) in the test on 786-0 renal and -38.5% (active) with COLO 205 colon.

Consider `COc1cc2cc(Oc3ccc(NC(=O)Nc4ccc(Cl)c(C(F)(F)F)c4)cc3)c(C)nc2cc1OC`, for which the growth in the test with NCI-H23 lung was 3.46% (active); in the test with NCI-H226 lung, 4.49% (active); in the test on HOP-62 NSCLC, -50.9% (active); in the test with NCI-H460 lung it was -19.8% (active); in the test on HOP-92 NSCLC it was -22.3% (active); with NCI-H522 lung it was -43.6% (active). In addition, the growth is -17.2% (active) with A549/ATCC NSCLC, -21.1% (active) with 786-0 renal and -49.5% (active) with COLO 205 colon.

Turning to `O=C1CSC(=S)N1/N=C/c1ccc(Cl)s1`, the growth in the test with NCI-H23 lung was 90.3%; with NCI-H226 lung, 106%; in the test on HOP-62 NSCLC, 95.4%; in the test with NCI-H460 lung, 107%; with HOP-92 NSCLC, 110%; in the test on NCI-H522 lung, 96.2%. The growth with A549/ATCC NSCLC is 103%; with 786-0 renal it was 102%; with COLO 205 colon it was 107%.

As to `CCNCC(=O)Nc1ccc(C(=O)OCC)cc1`, the growth was 99.9% in the test with NCI-H23 lung; 109% with NCI-H226 lung; 90.5% with HOP-62 NSCLC; 99.5% in the test with NCI-H460 lung; 113% with HOP-92 NSCLC; 88.7% in the test with NCI-H522 lung. Moreover, the growth was 103% in the test on A549/ATCC NSCLC, 89.6% in the test on 786-0 renal and 108% with COLO 205 colon.

On to `CCOC(=O)C(C)(c1ccccc1)c1ccccc1`, for which the growth with NCI-H23 lung was 106%; in the test with NCI-H226 lung, 100%; in the test on HOP-62 NSCLC, 95%; in the test with NCI-H460 lung it was 106%; in the test on HOP-92 NSCLC, 98.6%; in the test on NCI-H522 lung, 94.8%. For the same molecule, the growth with A549/ATCC NSCLC is 92.9%; in the test on 786-0 renal it was 119%; with COLO 205 colon, 120%.

As for `CNC(=O)c1cc(Oc2ccc3c(c2)sc2nc(-c4ccc(NC(=O)Nc5ccc(Cl)c(C(F)(F)F)c5)cc4)cn23)ccn1`, the growth in the test on NCI-H23 lung is 84.7%; in the test with NCI-H226 lung it was 101%; in the test with HOP-62 NSCLC it was 79.1%; in the test on NCI-H460 lung it was 92.5%; in the test on HOP-92 NSCLC, 88.6%; in the test on NCI-H522 lung it was 59%. Further, the growth in the test with A549/ATCC NSCLC was 79.8%; with 786-0 renal, 72.6%; in the test on COLO 205 colon it was 89.6%.

Turning to `Nc1c(Br)cc(Br)c2c1[nH]c(=O)c1ccccc12`, the growth in the test with NCI-H23 lung was 67%; in the test with NCI-H226 lung, 19.5%; with HOP-62 NSCLC, 22.4%; with NCI-H460 lung, 29.1%; in the test with HOP-92 NSCLC, 82.8%; in the test on NCI-H522 lung it was 87.4%. Further, the growth in the test on A549/ATCC NSCLC is 58.7%; with 786-0 renal, 74.3%; in the test with COLO 205 colon, 86.5%.

Consider `O=C(COc1cccc(/C=C2\CSc3ccccc3C2=O)c1)c1ccc(Cl)cc1`, for which the growth in the test on NCI-H23 lung was -7.19% (active); in the test on NCI-H226 lung, 80.1%; in the test with HOP-62 NSCLC it was 79.5%; in the test on NCI-H460 lung, 68.5%; in the test on HOP-92 NSCLC it was 56.5%; in the test on NCI-H522 lung, -76.8% (active). Further, the figures for the growth in the test with A549/ATCC NSCLC, in the test with 786-0 renal and with COLO 205 colon were 40.6%, 80.3% and 96.2%, respectively.

For the molecule `CCCCN(CCCC)C(=O)[C@H](CC)[C@@H]1CC[C@@H](C)[C@@H]([C@H](C)[C@@H](O)[C@@H](C)C(=O)[C@H](CC)C2O[C@]3(C=CC(=O)[C@]4(CC[C@@](C)([C@H]5CC[C@](O)(CC)[C@H](C)O5)O4)O3)[C@H](C)C[C@@H]2C)O1` (stereo not given in full), the growth in the test on NCI-H23 lung was 25.8%; with NCI-H226 lung, 15.3%; in the test with HOP-62 NSCLC, 42.1%; in the test with NCI-H460 lung it was 19.7%; in the test on HOP-92 NSCLC, -6.89% (active); with NCI-H522 lung, 13.2%. Besides, the results for the growth in the test with A549/ATCC NSCLC, with 786-0 renal and with COLO 205 colon were 30.3%, 47.7% and 21.3%, respectively.
